CIT2-GFP yeast = modulators of TOR pathway CIT2-GFP in S. cerevisiae | AID 2029 | S. cerevisiae CIT2-GFP strain, flow cytometry, 3 h; 100 means same as DMSO wells | GFP response vs DMSO, % at 10 µM | 320,000 compounds, 0.065% hits;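 active means GFP response relative to DMSO above a set limit, near the screen mean plus 3 SD, cut at about 150% in these data; inconclusive means Fewer than 70 cells measured for a yeast strain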;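 further: ratio of well median GFP fluorescence to mean of DMSO wells on the plate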
MEP2-GFP yeast = yeast TOR pathway MEP2-GFP modulation; S. cerevisiae MEP2-GFP strain, flow cytometry GFP, 3 h; 100% = DMSO control level; GFP response vs DMSO, % at 10 µM; 330,000 compounds, 0.51% hits;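 active means GFP response versus DMSO above a set limit, roughly screen mean plus 3 SD, cut at about 180% in these data; inconclusive means fewer than 70 cells counted for a yeast strain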;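 further: median GFP fluorescence of the barcode-gated MEP2-GFP cells per well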
VLA-4 inh = inhibition in a human VLA-4 binding assay | VLA-4 expressing cells, ligand binding flow cytometry | AID 2557 | inhibition, % (about 7 µM as worked out from the volumes in the protocol) | P13612 | 330,000 compounds, 0.2% hits; in the data active means inhibition above about 50%
Target sequence (P13612 whole entry, looked up): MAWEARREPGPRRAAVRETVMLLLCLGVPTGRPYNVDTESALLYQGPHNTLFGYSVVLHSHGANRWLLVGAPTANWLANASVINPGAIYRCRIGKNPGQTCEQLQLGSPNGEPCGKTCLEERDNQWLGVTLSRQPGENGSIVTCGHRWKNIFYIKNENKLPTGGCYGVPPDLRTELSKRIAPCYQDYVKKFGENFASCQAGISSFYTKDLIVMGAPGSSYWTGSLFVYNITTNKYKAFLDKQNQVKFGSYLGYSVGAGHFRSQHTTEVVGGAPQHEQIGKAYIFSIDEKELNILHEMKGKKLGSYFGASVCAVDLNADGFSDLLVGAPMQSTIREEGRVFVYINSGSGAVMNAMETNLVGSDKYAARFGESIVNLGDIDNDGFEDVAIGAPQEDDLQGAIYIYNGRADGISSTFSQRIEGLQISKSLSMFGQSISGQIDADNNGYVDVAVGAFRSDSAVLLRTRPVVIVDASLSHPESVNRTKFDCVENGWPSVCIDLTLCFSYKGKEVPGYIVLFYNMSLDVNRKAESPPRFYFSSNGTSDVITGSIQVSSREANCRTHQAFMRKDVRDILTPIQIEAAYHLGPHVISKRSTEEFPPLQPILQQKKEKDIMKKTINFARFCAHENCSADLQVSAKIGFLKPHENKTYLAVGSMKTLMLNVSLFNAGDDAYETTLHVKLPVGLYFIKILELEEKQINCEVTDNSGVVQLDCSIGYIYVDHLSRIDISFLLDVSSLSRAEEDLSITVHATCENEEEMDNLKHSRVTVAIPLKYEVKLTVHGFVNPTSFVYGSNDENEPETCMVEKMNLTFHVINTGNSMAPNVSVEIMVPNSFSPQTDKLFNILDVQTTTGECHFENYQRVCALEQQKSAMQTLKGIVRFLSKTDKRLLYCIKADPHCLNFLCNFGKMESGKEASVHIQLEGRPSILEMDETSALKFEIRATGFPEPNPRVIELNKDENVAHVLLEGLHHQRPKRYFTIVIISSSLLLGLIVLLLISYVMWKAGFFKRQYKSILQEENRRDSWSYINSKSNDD
AGP1 TOR yeast = modulators of TOR pathway AGP1-GFP in S. cerevisiae; S. cerevisiae AGP1-GFP multiplex flow cytometry, 3 h; GFP as percent of DMSO wells; AID 2066; 320,000 compounds, 0.02% hits; GFP response vs DMSO, % at 10 µM;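 active means GFP response relative to DMSO above a set limit, near screen average plus 3 SD, cut at about 150% in these data; inconclusive means fewer than 70 cells counted for the yeast strain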;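 further: median GFP channel fluorescence of the gated AGP1 strain per well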
LAP4 TOR yeast = alters LAP4-GFP fluorescence in TOR pathway yeast screen | S. cerevisiae LAP4-GFP multiplex, flow cytometry GFP, 3 h; median GFP as percent of DMSO wells | GFP response vs DMSO, % at 10 µM | 320,000 compounds, 0.34% hits;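 active means GFP response vs DMSO above a set limit, about the screen mean plus 3 SD, cut at about 150% in these data; inconclusive means under 70 cell events counted for the yeast strain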
RPL19A-GFP yeast = alters RPL19A-GFP fluorescence in TOR pathway yeast screen; percent response vs DMSO, % at 10 µM; S. cerevisiae RPL19A-GFP strain, flow cytometry, 3 h; stronger effect = lower value; 330,000 compounds, 0.3% hits; AID 2025;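 active means percent response vs DMSO below 50%; inconclusive means fewer than 70 events counted for the yeast strain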;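 further: median channel GFP fluorescence of the barcoded RPL19A-GFP strain; lower means less RPL19A-GFP as with rapamycin TOR inhibition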
LAP4 cherry2 = second confirmation of modulators of TOR reporter LAP4-GFP in yeast | shares compounds with LAP4 TOR yeast | S. cerevisiae LAP4-GFP strain, flow cytometry GFP, 3 h | GFP response vs DMSO, % at 10 µM | 590 compounds, 20% hits | AID 2621;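 active means GFP signal as percent of the solvent control above about 150%, meaning raised reporter expression, limit read from the data; inconclusive means fewer than 70 cells counted in the well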
MEP2 cherry2 = reconfirmed MEP2-GFP TOR pathway modulator in yeast | S. cerevisiae MEP2-GFP strain, flow cytometry GFP, 3 h | GFP response vs DMSO, % at 10 µM | AID 2622 | 590 compounds, 10% hits | shares compounds with LAP4 TOR yeast;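 active means GFP signal above 150% of the solvent control wells, that is a rise of more than half; inconclusive means fewer than 70 yeast cells counted in the well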;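 further: median channel GFP fluorescence of all gated yeast cells per well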
RPL19A GFP CP2 = reconfirmed modulator of RPL19A-GFP TOR reporter in yeast | shares compounds with LAP4 TOR yeast | S. cerevisiae RPL19A-GFP strain, flow cytometry GFP, 3 h; stronger effect = lower value; 100% means same as DMSO wells | GFP response vs DMSO, % at 10 µM | 590 compounds, 3% hits | AID 2623;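 active means under 65% GFP response relative to DMSO; inconclusive means yeast strain with under 70 measured events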;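 further: median GFP channel fluorescence per well over the all cells gate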
CIT2 GFP CP2 = second confirmation of modulators of TOR reporter CIT2-GFP in yeast; shares compounds with LAP4 TOR yeast; S. cerevisiae CIT2-GFP strain, flow cytometry GFP, 3 h; DMSO control wells read 100%; GFP response vs DMSO, % at 10 µM; 590 compounds, 8% hits; AID 2624;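 active means GFP response vs DMSO above about 150%, limit read from the data; inconclusive means fewer than 70 events counted for a yeast strain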;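 further: median green fluorescence per well over all gated yeast cells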
AGP1-GFP pick2 = second confirmation of modulators of TOR reporter AGP1-GFP in yeast; shares compounds with LAP4 TOR yeast; S. cerevisiae AGP1-GFP strain, flow cytometry GFP, 3 h; percent response vs DMSO, % at 10 µM; 590 tested, under 10 active; AID 2643;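 active means over 150 percent of DMSO response; inconclusive means yeast strain measured with under 70 events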;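 further: median GFP channel fluorescence over all cells without mother daughter split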
Yeast autofluor = compound is autofluorescent in yeast s288c cells | shares compounds with LAP4 TOR yeast | S. cerevisiae s288c, 520 nm autofluorescence, flow cytometry, 3 h; stronger effect = higher value; zero means same as solvent-only cells | fluorescence change (kMESF span) at 33 µM | 610 tested, under 10 active;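 active means fluorescence span over the dose series, or activity score, above about 33, limit read from the data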
VLA-4 allo CP = human VLA-4 allosteric modulation in cherry picked compounds. shares compounds with VLA-4 inh. AID 2813. U937 cells, HUTS-21 LIBS mAb binding, flow cytometry; LDV ligand present at threefold Kd. inhibition, % at 6.7 µM. 1,300 compounds, 2% hits; in the data active means inhibition above about 40%
Numbers stand for hits; 0 = inactive; ? = inconclusive; - = no result given; ! = not confirmed by another sample; [ ] = dose if it differs, or a comment. Hits are enriched below; roughly 1.1% of the tested compounds scored in any of these assays.

SMILES | CIT2-GFP yeast | MEP2-GFP yeast | VLA-4 inh | AGP1 TOR yeast | LAP4 TOR yeast | RPL19A-GFP yeast | VLA-4 allo CP | others
Cc1c(NC(=O)CCC(=O)N2CCCCC2)c(=O)n(-c2ccccc2)n1C | 0 | 0 | 0 | 0 | 0 | 0 | 0
C#CCOCCOCCOCCNc1nc(N2CCN(C(=O)CCCCCCCCCCNC(=O)[C@@H](CCC(=O)O)n3cc(CCCCCN)nn3)CC2)nc(N2CCN(C(=O)CCCCCCCCCCNC(=O)[C@H](CCCCN)n3cc(C[C@@H](C)CC)nn3)CC2)n1 | 0 | 0 | 0 | 0 | 198.4 | 0 | - | LAP4 cherry2=0;MEP2 cherry2=176.4;RPL19A GFP CP2=0;CIT2 GFP CP2=0;AGP1-GFP pick2=0;Yeast autofluor=0
Cc1ccccc1N1C(=O)C(Cl)=C(N2CCN(c3ccccc3)CC2)C1=O | 0 | 0 | 0 | - | 0 | 0 | - | Yeast autofluor=0
COc1cc(NC(=O)c2cc(S(=O)(=O)N3CCCCC3)ccc2N2CCOCC2)cc(OC)c1OC | - | - | - | - | - | - | 0
COC(=O)c1[nH]c2ccc(Cl)cc2c1NC(=O)CCN1CCN(C2CCCCC2)CC1 | 0 | 0 | 0 | 0 | 0 | 0 | -
COc1ccc(C2c3ccc4ccccc4c3Oc3ncn(CCCN(C)C)c(=N)c32)cc1 (centres undefined) | 0 | 0 | 0 | 0 | 0 | 0 | 0
Cc1cc(C)c2cccc(N)c2n1 | 0 | 0 | 0 | 0 | 0 | 0 | -
CC(=O)c1cccc(OCC(=O)Nc2ccccc2N2CCOCC2)c1 | 0 | 0 | 0 | 0 | 0 | 0 | -
O=C(Cn1cccc1C(=O)c1ccccc1)NCCC1=CCCCC1 | 0 | 0 | 0 | 0 | 0 | 0 | - | LAP4 cherry2=0;MEP2 cherry2=0;RPL19A GFP CP2=0;CIT2 GFP CP2=0;AGP1-GFP pick2=0
Cc1cc(C(=O)CCC(=O)N2CCN(c3ccccc3)CC2)c(C)s1 | 0 | 0 | 0 | 0 | 0 | 0 | -
COc1cccc(-c2sc3ccccc3c2-c2ccc(OCCN3CCCC3)cc2)c1 | 0 | 0 | 64 | 0 | 0 | 0 | 0
CC(C)(C)C1CCc2sc(-c3nnc(CCl)o3)cc2C1 (centres undefined) | 0 | 0 | 0 | 0 | 0 | 0 | - | LAP4 cherry2=0;MEP2 cherry2=0;RPL19A GFP CP2=0;CIT2 GFP CP2=0;AGP1-GFP pick2=0
COc1ccccc1CNC(=O)CN(C)S(=O)(=O)c1ccc(F)cc1 | 0 | 0 | 0 | 0 | 0 | 0 | 0
CN(Cc1cnc2nc(N)nc(N)c2n1)c1ccc(C(=O)N[C@@H](CCC(=O)O)C(=O)O)cc1 | 0 | 0 | 55! | 0 | 233 | 0 | 0 | LAP4 cherry2=273;MEP2 cherry2=0;RPL19A GFP CP2=0;CIT2 GFP CP2=0;AGP1-GFP pick2=0;Yeast autofluor=0
CCOC(=O)C1=CCN(Cc2ccccc2)CC1 | 0 | 0 | 0 | 0 | 0 | 0 | -
Cc1ccc(S(=O)(=O)NNC(=O)CCC(=O)Nc2ccc(C)cc2C)cc1 | 0 | 0 | 0 | 0 | 0 | 0 | 0
NC(=O)CC(NC(=O)Cc1ccc(Cl)cc1)c1ccc(NC2CCCCCCC2)c([N+](=O)[O-])c1 (centres undefined) | 0 | 0 | 0 | 0 | 0 | 0 | -
CC(=O)Nc1cccc(NC(=O)C(=O)NCC(c2ccco2)N2CCc3ccccc32)c1 (centres undefined) | 0 | 0 | 0 | 0 | 0 | 0 | -
Cc1cc(C)nc(NC(=O)c2cccc(Cl)c2)n1 | ? | 725[may fluoresce violet] | 53 | ? | 0 | 17[may fluoresce violet] | 0
Cc1ccc(C(=O)/C=C\C(=O)c2ccc(C)cc2)cc1 | 0 | 0 | 68 | 0 | 168 | 0 | 0 | LAP4 cherry2=0;MEP2 cherry2=0;RPL19A GFP CP2=0;CIT2 GFP CP2=0;AGP1-GFP pick2=0
Cc1c(NC2=C(Cl)C(=O)N(c3ccccc3Cl)C2=O)c(=O)n(-c2ccccc2)n1C | 0 | 0 | 0 | 0 | 0 | 0 | - | Yeast autofluor=0
O=C(C[C@H]1C/C=C\C[C@@H](Cc2ccc(F)cc2)C(=O)OC[C@H]2CCCN2C1=O)NCCO | 0 | 0 | 0 | 0 | 0 | 0 | -
Cc1ccc(C(=O)CCS(=O)(=O)c2ccc(F)cc2)cc1 | 0 | 0 | 0 | 0 | 0 | 0 | -
Cc1nc2cc(NC(=O)CS(=O)(=O)c3ccc(F)cc3)ccc2s1 | 0 | 0 | 0 | 0 | 0 | 0 | -
C[C@H](CO)N1C[C@H](C)[C@@H](CN(C)CC2CC2)Oc2c(NC(=O)Cc3ccccc3)cccc2C1=O | 0 | 0 | 0 | 0 | 0 | 0 | -
SMILES | CIT2-GFP yeast | MEP2-GFP yeast | VLA-4 inh | AGP1 TOR yeast | LAP4 TOR yeast | RPL19A-GFP yeast | VLA-4 allo CP | others
CC1=C(C(=O)OCC2CCCO2)C(c2ccncc2)C2=C(CCCC2=O)N1 (centres undefined) | 0 | 0 | 92 | 0 | 0 | 0 | 0
O=C(c1cc2nc(-c3ccc(Cl)cc3)cc(C(F)(F)F)n2n1)N1CCOCC1 | 0 | 0 | 0 | 0 | 0 | 0 | 0
COc1ccc(NC(=O)Nc2ccc(F)cc2)cn1 | 0 | 0 | 0 | 0 | 0 | 0 | 0
O=C(Nc1ccccc1F)c1cc(S(=O)(=O)N2CCOCC2)ccc1N1CCOCC1 | - | - | - | - | - | - | 0
O=C(Nc1ccccc1)C(Cl)C(=O)c1ccccc1 (centres undefined) | 0 | 0 | 0 | 0 | 0 | 0 | - | LAP4 cherry2=0;MEP2 cherry2=0;RPL19A GFP CP2=0;CIT2 GFP CP2=0;AGP1-GFP pick2=0
COC(=O)c1ccc(NC(=S)N2CCC(C(N)=O)CC2)cc1 | - | - | 0 | - | - | - | 0
COc1ccc(N2C(=O)C(Cl)=C(NCc3ccccc3)C2=O)cc1 | 0 | 0 | 0 | 0 | 0 | 0 | - | Yeast autofluor=0
Cc1ccc(-c2cc(C(=O)N3CCN(C4CCS(=O)(=O)C4)CC3)c3ccccc3n2)cc1 (centres undefined) | 0 | 0 | 0 | 0 | 0 | 0 | 0
CCOC(=O)COc1ccccc1/C=C\[N+](=O)[O-] | 0 | 0 | 50 | 0 | 188 | 0 | 43 | LAP4 cherry2=0;MEP2 cherry2=0;RPL19A GFP CP2=0;CIT2 GFP CP2=0;AGP1-GFP pick2=0
Cc1cc(Cl)ccc1Oc1ccccc1C(=O)CC#N | 0 | 0 | 0 | 0 | 0 | 0 | 0
CCOCCCNC(=O)C1CCCN(S(=O)(=O)c2cccc3nsnc23)C1 (centres undefined) | 0 | 0 | 0 | 0 | 234 | 0 | - | LAP4 cherry2=0;MEP2 cherry2=0;RPL19A GFP CP2=0;CIT2 GFP CP2=0;AGP1-GFP pick2=0
COc1ccc(N)cc1S(=O)(=O)Nc1ccccc1Cl | 0 | 0 | 0 | 0 | 0 | 0 | 0
COc1ccc(N(C(=O)c2cnsn2)C(C(=O)NC2CCCCC2)c2ccncc2)cc1 (centres undefined) | 0 | 0 | 0 | 0 | 0 | 0 | 0
CS(=O)c1nc(-c2ccc(Br)cc2)cc(-c2ccccc2)c1C#N (centres undefined) | 0 | 0 | 59 | 0 | 0 | 0 | 41

Bioassay records as filed in PubChem.
